Data published in PubChem BioAssay (NCI).
“And” between values parts separate entries of the source, which are not always exact repeats. Identical values can stand only once. Compounds without any hit were thinned out: in the full panel of roughly 83,000, 20% have a hit.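 Cells were grown in 96-well plates and exposed to the test compound at a single concentration for 48 hours; results are reported as percent growth, with values below 10 considered active.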 Values without a mark were called inactive. The source made the active and inactive calls.

tested on: MDA-MB-468 breast; test: NCI-60 one-dose screen, 48 h (100 = growth as untreated, 0 = no growth, -100 = all killed); details: 10 µM unless noted

Row | SMILES | growth
1 | CNCCNc1nc2ccccc2c2c(=O)c3cccc(C)c3sc12 | -14.9% (active)
2 | CCN(CC)CCCN1C(=O)c2c(c(C)c3c(oc4ccc(O)cc43)c2C)C1=O | 75.7%
3 | COc1cc(OC)c(S(N)(=O)=O)cc1C(=O)/C=C/c1ccc(Cl)cc1 | -57.8% (active)
4 | O=C(CCCCCCN1CC(=O)N2[C@@H](C3CC3)c3[nH]c4ccccc4c3C[C@H]2C1=O)NO | 64.6%
5 | COCC(N)=O | 101%
6 | FC(F)(F)Oc1cccc(-c2cnc3ccc(-c4ccncc4)nn23)c1 | -10.5% (active)
7 | COc1ccc(-c2nn(-c3cccc(Cl)c3)cc2C=C(C#N)C#N)cc1 | -2.82% (active)
8 | Cn1cc(-c2ccc3occ(-c4cccc(-c5ccncc5)c4)c3n2)cn1 | 4.07% (active)
9 | FC(F)(F)C1=NNC(c2ccc3ccccc3c2)=NN1 | 108%
10 | COc1ccc2c(c1)[n+](=O)c(/C=C/C(=O)c1cc(OC)c(OC)c(OC)c1)c(C)n2[O-] | 24.9%
11 | Nc1c(C(=O)c2ccccc2)sc2nc(-c3cccs3)cc(-c3cccs3)c12 | 30.8%
12 | N#Cc1c(-c2ccccc2)cc(-c2ccccc2)n(CCCCCC(=O)Nc2ccccc2N)c1=O | 62.8%
13 | Cn1cc(-c2csc(-c3cn(CCCN4CCCCC4)c4ccccc34)n2)c2cccnc21 | 99.8%
14 | C#C[C@]1(O)CC[C@H]2[C@@H]3CC=C4c5sc(-c6cccc(O)c6)nc5CC[C@]4(C)[C@H]3CC[C@@]21C | 1.79% (active)
15 | c1cncc(CNc2ccccc2-c2nnc(Nc3ccc4c(c3)OCCO4)o2)c1 | -0.422% (active)
16 | O=C(/C=C/c1ccc[nH]1)c1ccc(-n2ccc(C(F)(F)F)n2)cc1 | 90.3%
17 | CCCCCCN1CSC(=S)N(CCCCCC)C1 | 89%
18 | COc1cc(Nc2ncccc2C(=O)NCc2cn(Cc3cccc(Oc4ccccc4)c3)nn2)cc(OC)c1 | 18.6%
19 | CC(C)CC(NC(=O)OCC1c2ccccc2-c2ccccc21)C(=O)O (stereo not given) | 103%
20 | CCN1C(=O)N(CC)C2Nn3c(s/c(=C4\C(=O)N(CC(C)C)c5ccccc54)c3=O)=NC21 (stereo not given) | 15.8%

Row | SMILES | growth
21 | O=C(NCCN1CCCCC1)n1cc(-c2ccncc2)c(-c2ccc(Cl)c(O)c2)n1 | 83.8%
22 | CC(Cc1cccc(C(F)(F)F)c1)NCCOC(=O)c1ccccc1 (stereo not given) | 107%
23 | CCOc1cc2ncc(C#N)c(Nc3ccc(OCc4cccc(F)c4)c(Cl)c3)c2cc1NC(=O)CCCCC1CCSS1 (stereo not given) | 70.4%
24 | O=C(Oc1ccccc1)C(Br)C(Br)c1ccccc1 (stereo not given) | 56.7%
25 | O=c1nc2c(-c3nc4ccccc4s3)n[nH]n2c2sc3c(c12)CCCC3 | 120%
26 | Cc1nc2c(nnn2-c2ccccc2)c2nc(-c3ccccc3)oc(=O)c12 | 110%
27 | CCOC(=O)c1cnc2ccc(OC)cc2c1Nc1cccc(S(=O)(=O)NC)c1 | 113%
28 | O=C1CC(c2ccc(Cl)cc2)c2ncn(-c3cccc(Cl)c3)c2N1 (stereo not given) | 41.3%
29 | Cc1cc(Nc2nc(N3CCOCC3)nc3ccccc23)n[nH]1 | 55.9%
30 | CN1CCCN(CCNc2nccc(-c3c(-c4cccc(O)c4)nc4sccn34)n2)S1(=O)=O | 68.9%
31 | C#Cc1ccc(-n2c(/C=C/c3ccc4ccccc4c3)nc3ncccc3c2=O)cc1 | -16.1% (active)
32 | NC(C(=O)O)c1ccc([N+](=O)[O-])cc1 (stereo not given) | 111%
33 | CC1=C(C)C(=O)C(Nc2cccc(C(F)(F)F)c2)=C(Br)C1=O | -61.4% (active)
34 | CC(=O)OC1CC2CCC1(C)C2(C)C (stereo not given) | 103%
35 | Cn1cc(-c2csc(-c3c[nH]c4ccccc34)n2)c2cccnc21 | -22% (active)
36 | COc1cc(Cc2cc(-c3ccc(Cl)cc3)n[nH]c2=O)ccc1O | 73.9%
37 | Cc1csc(Nc2nc(-c3cccc(Br)c3)nc(C(Cl)(Cl)Cl)n2)n1 | -29.8% (active)
38 | O=C1/C(=C/c2ccccc2)Oc2ccc(O)c(I)c21 | 104%
39 | COc1ccc(/C=C(/C#N)n2nnc3cccc(F)c32)cc1 | -5.27% (active)
40 | CCCCCc1cc[n+](CC(=O)c2ccccc2)cc1 | 86.9% and 76%
